This is a sample that favours compounds with a hit; in the whole collection about 1.5% have one here.
TMEM16A act = TMEM16A chloride channel activators or potentiators, primary screen, cell-based, HTS; Anoctamin-1 (Mus musculus), Q8BHY3; HEK293 TMEM16A/YFP-H148Q/I152L, iodide quench fluorescence; stronger effect = lower value; B-score at 10 µM; 340,000 tested, 0.3% active; AID 623877, 2012;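 active means fluorescence-ratio B-score plate-corrected deviation score at least 3 library SD below zero, with starting fluorescence score within 5 deviations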;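 further: channel opened by trigger with iodide after compound preincubation; score built on the fluorescence ratio of max minus min over baseline; more negative score means more quench and so TMEM16A activation or potentiation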
hiPSC survival = enhancers of single-cell hiPSC survival, primary screen, ATPlite luminescence | AID 602274, 2012 | survival enhancement, % at 20 µM | 100% = ROCK inhibitor wells, 0% = DMSO | 360,000 tested, 0.044% active; in the data active means survival enhancement above about 18%;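 further: cells exposed to compounds for 16 hours before the ATP read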
DAGLB inhibitor = DAGLB lipase inhibitors, primary screen, biochemical, fluorescence, HTS. Diacylglycerol lipase-beta (Homo sapiens), Q8NCG7. HEK293T DAGLB membrane lysate, EnzChek fluorogenic substrate. inhibition, % at 5.17 µM. 340,000 tested, 0.059% active; in the data active means inhibition above about 34%;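 further: 0% = enzyme with vehicle and 100% = wells lacking enzyme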
ABCB6 inh 2 = ABCB6 transporter inhibitors, primary screen, K562-ABCB6 cells, flow cytometry, MLPCN library; fluorescence ratio to DMSO, % at 10 µM; K562-ABCB6 porphyrin accumulation, 1 h; stronger effect = lower value; 360,000 tested, 0.19% active; AID 602162, 2011;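 active means fluorescence ratio to DMSO below 75%, the collection mean minus 3 SD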;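 further: signal is porphyrin accumulated inside mitochondria; 100% equals median channel fluorescence of DMSO control wells; lower ratio means ABCB6 inhibition with less porphyrin fluorescence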
ANO1 block = TMEM16A chloride channel inhibitors, primary screen, cell-based, HTS; Anoctamin-1 (Mus musculus), Q8BHY3; HEK293 TMEM16A/YFP iodide influx fluorescence, ionomycin; normalized B-score (activity score, 25-100; higher = stronger inhibition) at 10 µM; 310,000 tested, 1.2% active;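 active means ratio plate-corrected score three or more library SD toward inhibition, starting fluorescence score within five deviations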;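 further: score derived from kinetic fluorescence span divided by baseline fluorescence per well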
TMEM16A reconf = TMEM16A chloride channel inhibitors, confirmation, cell-based, re-confirmation | shares compounds with ANO1 block | HEK293 TMEM16A/YFP-H148Q, iodide quench fluorescence; ionomycin added to raise cell calcium | inhibition, % at 10 µM | 2,300 tested, 39% active;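 active means mean duplicate percent inhibition, scaled so buffer wells are 0 and the reference blocker 100, over three buffer SD above buffer mean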
TMEM16A Ca cntr = calcium mobilization in TMEM16A/YFP HEK293 cells, confirmation, counter-screen for TMEM16A inhibitor project; shares compounds with ANO1 block; Fluo4 calcium mobilization; calcium response (% of ionomycin), % at 10 µM; 2,300 tested, 2% active;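 active means duplicate-averaged calcium signal over 20% of the ionomycin maximum, relative to buffer baseline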;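 further: each well's signal is peak minus trough fluorescence divided by its pre-addition baseline; 0% = buffer wells and 100% = ionomycin wells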
YFP-HEK293 quench = iodide YFP quench changes in parental YFP-HEK293, counter-screen for TMEM16A inhibitor project, cell-based; ionomycin; 2,300 tested, under 10 active; shares compounds with ANO1 block; YFP ratio F(max-min)/F0 at 10 µM;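 active means yellow fluorescent protein signal ratio exceeding the buffer control mean by over 5 SD of those controls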;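 further: ratio is mean of duplicate wells from kinetic YFP trace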
ClC-1 inh = ClC-1 chloride channel inhibition, selectivity assay for TMEM16A inhibitor project, cell-based, voltage-dependent ClC-1 | ratio percent, % at 10 µM | 2,300 tested, under 10 active | shares compounds with ANO1 block | AID 652236, 2013 | CHO ClC-1-YFP, iodide influx fluorescence quench; iodide control reads 0, buffer control 100;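 active means duplicate-mean ratio percent above the mean of iodide-only control wells, which defines zero, plus 5 of their SD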;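 further: higher percent means stronger block of ClC-1 iodide influx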
Target sequence (P35524 whole entry, looked up): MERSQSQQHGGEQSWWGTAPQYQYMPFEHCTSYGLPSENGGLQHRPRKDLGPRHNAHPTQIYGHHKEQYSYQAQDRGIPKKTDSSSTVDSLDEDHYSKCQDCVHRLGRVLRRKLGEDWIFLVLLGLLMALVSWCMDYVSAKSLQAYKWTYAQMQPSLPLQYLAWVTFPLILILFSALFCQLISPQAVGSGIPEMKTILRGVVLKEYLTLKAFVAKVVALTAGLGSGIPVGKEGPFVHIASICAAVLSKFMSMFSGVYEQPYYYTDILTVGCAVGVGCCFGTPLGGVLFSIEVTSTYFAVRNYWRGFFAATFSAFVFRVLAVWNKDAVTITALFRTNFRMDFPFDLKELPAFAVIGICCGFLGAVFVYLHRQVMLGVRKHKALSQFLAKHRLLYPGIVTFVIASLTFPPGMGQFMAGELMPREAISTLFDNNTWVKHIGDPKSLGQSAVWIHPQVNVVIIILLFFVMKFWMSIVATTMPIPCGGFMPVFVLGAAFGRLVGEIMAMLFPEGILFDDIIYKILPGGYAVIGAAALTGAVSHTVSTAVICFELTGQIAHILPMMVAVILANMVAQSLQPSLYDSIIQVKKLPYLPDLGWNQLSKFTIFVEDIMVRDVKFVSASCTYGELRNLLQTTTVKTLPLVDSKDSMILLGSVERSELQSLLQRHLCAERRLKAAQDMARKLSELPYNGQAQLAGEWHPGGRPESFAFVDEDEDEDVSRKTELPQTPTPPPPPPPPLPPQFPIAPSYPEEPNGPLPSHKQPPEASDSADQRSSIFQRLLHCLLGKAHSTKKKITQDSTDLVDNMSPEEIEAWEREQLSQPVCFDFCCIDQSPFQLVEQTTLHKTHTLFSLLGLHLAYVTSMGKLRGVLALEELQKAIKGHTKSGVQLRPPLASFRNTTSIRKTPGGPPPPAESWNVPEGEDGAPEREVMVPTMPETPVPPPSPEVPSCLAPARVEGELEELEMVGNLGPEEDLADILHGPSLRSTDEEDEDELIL
An asterisk follows results filed as active; ! = not active in a repeat.

Results for O=S(=O)(c1ccc2ccccc2c1)N1CCC(c2nc(-c3ccncc3)no2)CC1 ?
TMEM16A act: inactive; hiPSC survival: 0; DAGLB inhibitor: -6; ABCB6 inh 2: 93; ANO1 block: 100*; TMEM16A reconf: 17%*; TMEM16A Ca cntr: inactive; YFP-HEK293 quench: -0.93; ClC-1 inh: -6

Results for CN(C)S(=O)(=O)c1cccc(N=C2SCCN2Cc2ccccc2)c1 ?
TMEM16A act: inactive; hiPSC survival: 0; DAGLB inhibitor: -2; ABCB6 inh 2: 94; ANO1 block: 100*; TMEM16A reconf: 36%*; TMEM16A Ca cntr: inactive; YFP-HEK293 quench: -0.87; ClC-1 inh: -8

What do the screens show for `CCCCOc1ccc(C(=O)N2CC(C)OC(C)C2)cc1` (stereo unspecified)?
TMEM16A act: inactive; hiPSC survival: 0; DAGLB inhibitor: -1; ABCB6 inh 2: 89; ANO1 block: inactive; TMEM16A reconf: inactive; TMEM16A Ca cntr: inactive; YFP-HEK293 quench: -1; ClC-1 inh: -5

What do the screens show for `O=C(COc1ccc(S(=O)(=O)NC2CCCC2)cc1)NCC1CCCO1` (stereo unspecified)?
TMEM16A act: inactive; hiPSC survival: -2; DAGLB inhibitor: -2; ABCB6 inh 2: 98; ANO1 block: inactive

Results for O=c1c(-c2ccccc2)cocc1-c1ccccc1 ?
hiPSC survival: 0; DAGLB inhibitor: -1; ABCB6 inh 2: 99

How did NC(N)=NN=C1CCCCCCCCCCC1 do in these assays?
TMEM16A act: inactive; hiPSC survival: 0; DAGLB inhibitor: 3; ABCB6 inh 2: 97; ANO1 block: inactive; TMEM16A reconf: inactive; TMEM16A Ca cntr: inactive; YFP-HEK293 quench: -1; ClC-1 inh: -8

What do the screens show for `Cc1ccc(Cc2c(C3CCCCC3)nc3ccc(Cl)cn23)cc1`?
hiPSC survival: 1; ABCB6 inh 2: 108

How did Cn1nc(C(F)(F)F)c(C#N)c1N1CCN(c2ccc(F)cc2)CC1 do in these assays?
TMEM16A act: inactive; hiPSC survival: 2; DAGLB inhibitor: -1; ABCB6 inh 2: 110; ANO1 block: 25*; TMEM16A reconf: inactive; TMEM16A Ca cntr: inactive; YFP-HEK293 quench: -1.3; ClC-1 inh: -12

What do the screens show for `CCN(CC1COc2ccccc2O1)C(=S)NC1CC2CCC1C2` (stereo unspecified)?
TMEM16A act: inactive; hiPSC survival: 3; DAGLB inhibitor: -2; ABCB6 inh 2: 88; ANO1 block: 100*; TMEM16A reconf: inactive; TMEM16A Ca cntr: inactive; YFP-HEK293 quench: -0.83; ClC-1 inh: -10

Results for O=C(CCC1CCCCC1)Nc1ccccc1-c1ccccc1 ?
TMEM16A act: inactive; hiPSC survival: 6; DAGLB inhibitor: -12; ABCB6 inh 2: 106; ANO1 block: 100*; TMEM16A reconf: 26%*; TMEM16A Ca cntr: inactive; YFP-HEK293 quench: -0.79; ClC-1 inh: -5

What do the screens show for `CCN1CCN(C(c2cc3cccc(C)c3[nH]c2=O)c2nnnn2Cc2ccccc2)CC1` (stereo unspecified)?
TMEM16A act: inactive; hiPSC survival: 2; DAGLB inhibitor: 2; ABCB6 inh 2: 80; ANO1 block: 25*; TMEM16A reconf: inactive; TMEM16A Ca cntr: inactive; YFP-HEK293 quench: -0.97; ClC-1 inh: -4

What do the screens show for `CC1CCC(NC(=O)c2[nH]c(C(F)(F)F)nc2-c2ccccc2)CC1` (stereo unspecified)?
hiPSC survival: 1; ABCB6 inh 2: 97

How did CN=c1nc(-c2ccccc2)n(-c2ccccc2)s1 do in these assays?
TMEM16A act: inactive; hiPSC survival: 0; DAGLB inhibitor: 1; ABCB6 inh 2: 97; ANO1 block: 25*; TMEM16A reconf: inactive; TMEM16A Ca cntr: inactive; YFP-HEK293 quench: -0.8; ClC-1 inh: -4

How did CC1(C)CC(=O)C(CC(=O)NC(=O)NCc2ccccc2)=C(O)C1 do in these assays?
TMEM16A act: inactive; hiPSC survival: -1; DAGLB inhibitor: 4; ABCB6 inh 2: 93; ANO1 block: 100*; TMEM16A reconf: inactive; TMEM16A Ca cntr: inactive; YFP-HEK293 quench: -1.1; ClC-1 inh: -4

What do the screens show for `CCCN(C(=O)COC(=O)c1nc2nccc(C)n2n1)C1CCS(=O)(=O)C1` (stereo unspecified)?
TMEM16A act: inactive; hiPSC survival: 0; DAGLB inhibitor: 2; ABCB6 inh 2: 101

How did O=C(NCc1ccc(N2CCCC2=O)cc1)Nc1cccc(Cl)c1 do in these assays?
TMEM16A act: inactive; hiPSC survival: 1; DAGLB inhibitor: 0; ABCB6 inh 2: 95; ANO1 block: 25*; TMEM16A reconf: inactive; TMEM16A Ca cntr: inactive; YFP-HEK293 quench: -1.1; ClC-1 inh: -6

Results for Cc1ccc(CN(Cc2ccco2)S(=O)(=O)c2ccc(S(=O)(=O)NCC3CCCO3)cc2)cc1 (stereo unspecified) ?
TMEM16A act: inactive; hiPSC survival: 12; DAGLB inhibitor: -5; ABCB6 inh 2: 101; ANO1 block: inactive

How did CCOC(=O)c1ccc(NC(=S)NCCc2ccccc2)cc1 do in these assays?
TMEM16A act: inactive; hiPSC survival: -4; DAGLB inhibitor: -8; ABCB6 inh 2: 105; ANO1 block: 25*; TMEM16A reconf: 18%*; TMEM16A Ca cntr: inactive; YFP-HEK293 quench: -1.2; ClC-1 inh: -19

Results for Cc1ccccc1-c1nnc(NC(=O)c2ccc(N3C(=O)CCC3=O)cc2)s1 ?
TMEM16A act: inactive; hiPSC survival: 0; DAGLB inhibitor: 1; ABCB6 inh 2: 101; ANO1 block: inactive

How did CC1(C(=O)NS(=O)(=O)C2CC2)CCCN(C(=O)C2(c3ccc(Cl)cc3)CCCC2)C1 (stereo unspecified) do in these assays?
hiPSC survival: 5; ABCB6 inh 2: 102

Compound activity (PubChem BioAssay)
